Screening results from PubChem.
Only a selection was taken, and hits are over-represented in it overall.
miR-122 inh = activators of miR-122 sensor in Huh7 cells; Huh7 psiCHECK-miR122 Renilla luciferase sensor, 48 h; activation, % at 12.5 µM; actives 0.14% (n = 340,000);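 active means mean activation of 30% or more, with every replicate also reaching 30%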;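 further: higher luciferase signal means stronger suppression of miR-122 activity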
Hits are given with their value.

Screening COc1cccc(-c2cnc3c(c2)C(=O)N([C@@H](C)CO)C[C@H](C)[C@@H](CN(C)Cc2cccnc2)O3)c1 returned miR-122 inh inactive.
C[C@@H]1CN([C@@H](C)CO)S(=O)(=O)c2ccc(/C=C/c3ccccc3)cc2O[C@@H]1CN(C)Cc1cccnc1 was read as miR-122 inh inactive.
`COCC#Cc1cnc2c(c1)C(=O)N([C@@H](C)CO)C[C@H](C)[C@H](CN(C)C(=O)Nc1c(C)noc1C)O2` gave miR-122 inh inactive.
Screening Cc1onc(C(=O)N2CCN(C(c3ccccc3)c3ccccc3)CC2)c1[N+](=O)[O-] returned miR-122 inh 31.
For C/C=C/c1cnc2c(c1)C(=O)N([C@@H](C)CO)C[C@@H](C)[C@H](CN(C)C(=O)c1cccnc1)O2 the results were miR-122 inh inactive.
Screening C[C@H]1CN([C@@H](C)CO)C(=O)c2cc(-c3ccc(F)cc3)cnc2O[C@@H]1CN(C)Cc1ccccn1 returned miR-122 inh inactive.
Screening C/C=C/c1ccc2c(c1)O[C@H](CN(C)C(=O)CC1CC1)[C@@H](C)CN([C@H](C)CO)S2(=O)=O returned miR-122 inh inactive.
For O=C(Nc1ccccc1F)N1CCCCN2[C@@H](CO)[C@@H](c3ccc(C#Cc4ccccc4)cc3)[C@@H]2C1 the results were miR-122 inh 37.
Screening COCC#Cc1cnc2c(c1)C(=O)N([C@@H](C)CO)C[C@@H](C)[C@H](CN(C)S(=O)(=O)c1cccc(OC)c1)O2 returned miR-122 inh inactive.
`Nc1ccc(Oc2ccc(Br)cc2)cc1` gave miR-122 inh 35.
Screening C[C@@H]1CN([C@H](C)CO)S(=O)(=O)c2ccc(-c3cncnc3)cc2O[C@H]1CN(C)Cc1ccccc1 returned miR-122 inh inactive.
For C[C@@H]1CN([C@H](C)CO)C(=O)c2cc(-c3ccc(F)cc3)cnc2O[C@H]1CN(C)C(=O)c1cccnc1 the results were miR-122 inh inactive.
C/C=C/c1cnc2c(c1)C(=O)N([C@H](C)CO)C[C@H](C)[C@H](CN(C)C(=O)Cc1cccnc1)O2 was read as miR-122 inh inactive.
COc1cccc(-c2cnc3c(c2)C(=O)N([C@@H](C)CO)C[C@H](C)[C@@H](CN(C)CC2CCOCC2)O3)c1 was read as miR-122 inh inactive.
`Cc1ccc(-c2cnc3c(c2)C(=O)N([C@@H](C)CO)C[C@@H](C)[C@H](CN(C)C(=O)Cc2cccnc2)O3)cc1` gave miR-122 inh inactive.
`CCC(=O)N(C)C[C@@H]1Oc2cc(C#C[C@H](C)O)ccc2S(=O)(=O)N([C@@H](C)CO)C[C@@H]1C` gave miR-122 inh inactive.
Screening C[C@@H]1CCCCO[C@@H](CN(C)CC2CCCCC2)[C@H](C)CN([C@@H](C)CO)C(=O)c2cc(NC(=O)Nc3cccc4ccccc34)ccc2O1 returned miR-122 inh 31.
Screening Cc1cc(OCC(O)CN2CCOCC2)cc(C)c1Cl (stereo not drawn) returned miR-122 inh inactive.
`CC(=O)N(C)C[C@H]1Oc2cc(C#C[C@@H](C)O)ccc2S(=O)(=O)N([C@H](C)CO)C[C@H]1C` gave miR-122 inh inactive.
For CCCC#Cc1ccc2c(c1)O[C@H](CN(C)C(=O)c1cccnc1)[C@H](C)CN([C@@H](C)CO)S2(=O)=O the results were miR-122 inh inactive.
CCCNC(=O)C[C@H]1CC[C@@H]2[C@@H](COc3ccc(NC(=O)c4ccc(C(F)(F)F)cc4)cc3C(=O)N2C)O1 was read as miR-122 inh 45.0.
`Cc1cccc(C(=O)Nc2cccc(S(=O)(=O)NCc3ccco3)c2)c1` gave miR-122 inh inactive.
C/C=C/c1ccc2c(c1)O[C@H](CN(C)C(=O)CC1CC1)[C@H](C)CN([C@@H](C)CO)S2(=O)=O was read as miR-122 inh inactive.
Screening CCCNC(=O)N1C[C@H]2[C@@H](c3ccccc31)[C@@H](CO)N2Cc1ccc(F)cc1 returned miR-122 inh inactive.
`CCCC(=O)Nc1ccc2c(c1)C(=O)N(C)C[C@H](OC)[C@@H](C)CN[C@@H](C)CO2` gave miR-122 inh inactive.
For CC(C)CC#Cc1ccc2c(c1)O[C@H](CN(C)C(=O)C1CCOCC1)[C@@H](C)CN([C@@H](C)CO)S2(=O)=O the results were miR-122 inh inactive.
Screening O=c1c2c3c(sc2nc2n1CCC2)CCCC3 returned miR-122 inh 32.
CCC(=O)Nc1ccc2c(c1)OC[C@H](C)NC[C@H](C)[C@@H](OC)CN(C)C2=O was read as miR-122 inh inactive.
`CC(C)C#Cc1ccc2c(c1)O[C@H](CN(C)C(=O)c1ccncc1)[C@H](C)CN([C@@H](C)CO)S2(=O)=O` gave miR-122 inh 39.5.
`C[C@H](CO)N1C[C@H](C)[C@@H](CN(C)Cc2ccc3c(c2)OCO3)Oc2c(NC(=O)Nc3ccccc3)cccc2C1=O` gave miR-122 inh inactive.
CCOc1ccc(CCNC(=O)C2CCN(S(=O)(=O)N3CCC(C)CC3)CC2)cc1OCC was read as miR-122 inh 33.
C[C@@H](O)C#Cc1ccc2c(c1)O[C@H](CN(C)C(=O)c1ccncc1)[C@@H](C)CN([C@@H](C)CO)S2(=O)=O was read as miR-122 inh inactive.
For Cc1ccc(S(=O)(=O)Nc2ccc(C(=O)NCc3ccccn3)cc2)cc1 the results were miR-122 inh inactive.
`C[C@@H]1CN([C@H](C)CO)S(=O)(=O)c2ccc(C#CC3(O)CCCC3)cc2O[C@H]1CN(C)C(=O)Nc1ccc(F)cc1` gave miR-122 inh inactive.
Screening C[C@H](CO)N1C[C@H](C)[C@@H](CN(C)C(=O)Nc2ccc3c(c2)OCO3)Oc2cc(C#Cc3ccccc3)ccc2S1(=O)=O returned miR-122 inh inactive.
`CCCNC(=O)Nc1ccc2c(c1)C(=O)N(C)[C@@H]1CC[C@H](CC(=O)NCC3CCCCC3)O[C@H]1CO2` gave miR-122 inh 33.
Screening C/C=C/c1ccc2c(c1)O[C@@H](CN(C)C(=O)Cc1ccccn1)[C@H](C)CN([C@H](C)CO)S2(=O)=O returned miR-122 inh inactive.
For C[C@@H]1CN([C@@H](C)CO)S(=O)(=O)c2ccc(C#Cc3ccccn3)cc2O[C@@H]1CN(C)Cc1ccc(F)cc1 the results were miR-122 inh inactive.
For CCC(=O)Nc1ccc2c(c1)OC[C@@H](C)N(C(=O)CN1CCOCC1)C[C@@H](C)[C@@H](OC)CN(C)C2=O the results were miR-122 inh inactive.
C[C@H](CO)N1C[C@H](C)[C@@H](CN(C)Cc2cccc(C(=O)O)c2)Oc2ncc(/C=C/c3ccccc3)cc2C1=O was read as miR-122 inh inactive.
For C[C@H]1CN([C@@H](C)CO)C(=O)c2cc(C#CC(C)(C)O)cnc2O[C@@H]1CN(C)C(=O)C1CC1 the results were miR-122 inh inactive.
`CNC(=O)C[C@@H]1CC[C@H]2[C@@H](COc3ccc(NC(=O)NC(C)C)cc3C(=O)N2C)O1` gave miR-122 inh 70.0.
COc1cccc(C(=O)N2C[C@H]3[C@@H](c4ccccc42)[C@@H](CO)N3C(=O)c2ccc(F)cc2)c1 was read as miR-122 inh inactive.
For C[C@@H]1CN([C@H](C)CO)C(=O)c2cc(C#CC3(O)CCCC3)cnc2O[C@@H]1CN(C)C(=O)CN(C)C the results were miR-122 inh inactive.
`CCCN(C)C[C@@H]1Oc2cc(C#CC3(O)CCCC3)ccc2S(=O)(=O)N([C@@H](C)CO)C[C@@H]1C` gave miR-122 inh inactive.
COc1ccccc1-c1ccc2c(c1)O[C@@H](CN(C)S(=O)(=O)c1ccccc1)[C@@H](C)CN([C@@H](C)CO)S2(=O)=O was read as miR-122 inh inactive.
